Records with an inconclusive call do not appear. A call without a number means that no potency is given here. Activity calls are given as the source filed them. The call rests on the fitted dose curve; in most records, active means well fitted inhibition curve with a large enough effect; inconclusive means small, poorly fitted or top-dose-only effect; inactive means flat fitted curve, though single readings scatter.
System: Zika virus NS2B-NS3 protease
Test: Primary screen GU AMC qHTS for Zika virus inhibitors (AID 1347154); further: nearly all actives have a fitted effect of over 70% in size
Details: Zika NS2B-NS3 unlinked protease, AMC fluorogenic substrate; series mostly up to 54.1 µM
In short: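 Unlinked Zika NS2B hydrophilic domain–NS3 protease complex at 25 nM in 10 mM Tris-HCl pH 8.0, 0.01% Tween 20, with an AMC peptide substrate. Fluorescence change (340/450 nm) over 15 min at room temperature, normalized to controls, fitted to 4-parameter Hill.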

SMILES	Potency
CCOC(=O)[C@@H](N)CCC(=O)N[C@@H](CSCc1ccccc1)C(=O)N[C@@H](C(=O)OCC)c1ccccc1	inactive
Cc1ccc(C(=O)N(CCCN)[C@@H](c2nc3cc(Cl)ccc3c(=O)n2Cc2ccccc2)C(C)C)cc1	inactive
COc1cc([C@@H]2c3cc4c(cc3[C@@H](O[C@@H]3O[C@@H]5CO[C@@H](C)O[C@@H]5[C@H](O)[C@@H]3O)[C@H]3COC(=O)[C@H]23)OCO4)cc(OC)c1O	inactive
CN(C)CCN(C)C(=O)c1ccc(NC(=O)Nc2ccc(-c3nc(N4CCOCC4)c4ccn(CC(F)(F)F)c4n3)cc2)cc1	inactive
CC(=O)O[C@]1(C(C)=O)CC[C@H]2[C@@H]3C=C(Cl)C4=CC(=O)[C@@H]5C[C@H]5[C@]4(C)[C@@H]3CC[C@@]21C	inactive
O=C1C(CCC(O)c2ccc(F)cc2)C(c2ccc(O)cc2)N1c1ccc(F)cc1 (stereo unspecified)	inactive

— PubChem BioAssay (NCATS)
